Experimental findings from PubChem BioAssay (NCI) are described below.

“And” between values parts separate entries of the source, which are not always exact repeats. Equal entries are not always repeated. Compounds without any hit were thinned out: in the full panel of roughly 83,000, 20% have a hit.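 Growth was measured after 48 h exposure to one concentration of compound in 96-well plates. Values under 10 count as active.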 The source made the active and inactive calls.

The assay concerns DU-145 prostate. Nature of the assay: NCI-60 one-dose screen, 48 h (100 = growth as untreated, 0 = no growth, -100 = all killed). Particulars: 10 µM unless noted.
For the molecule `COc1ccc2c(c1)c(-c1nc(-c3c[nH]c4c(Cl)nccc34)cs1)cn2C`, the growth was 90% (inactive).
As to `C[C@]12CCc3c(ccc4cc(O)ccc34)[C@@H]1C[C@H](O)[C@@H]2O`, the growth was 108% (inactive).
For `ON=C1CCCCCCCC1`, the growth was 107% (inactive) and 103% (inactive).
In the case of `CCCCCCCCCCCCCCCC[N+](C)(C)CCN(Cc1ccc(OC)cc1)c1ncccn1`, the growth was -100% (active) and 69.4% (inactive).
Regarding `Cc1nc2sc(C(=O)Nc3cccc4ncccc34)c(N)c2cc1C(C)O` (stereo unspecified), the growth is 109% (inactive).
On to `C=C[C@]1(C)C=C2CC[C@@H]3C(C)(C)C(=O)CC[C@@]3(C)[C@@H]2CC1`, for which the growth was 108% (inactive).
As to `CC[C@H](C)[C@H](NC(=O)[C@H](CCCCN)NC(=O)[C@H](CCCCN)NC(=O)[C@@H](NC(=O)[C@@H](NC(=O)[C@@H](N)Cc1cnc[nH]1)[C@@H](C)CC)[C@@H](C)CC)C(=O)N[C@@H](CCCNC(=N)N)C(=O)N[C@H](C(=O)N[C@@H](Cc1c[nH]c2ccccc12)C(=O)N[C@@H](Cc1ccc(O)cc1)C(=O)N[C@@H](CCCNC(=N)N)C(=O)N[C@@H](CCCCN)C(=O)N[C@@H](C)C(=O)N[C@@H](Cc1c[nH]c2ccccc12)C(=O)N[C@@H](Cc1cnc[nH]1)C(=O)N[C@H](C(=O)N[C@@H](CC(C)C)C(=O)NCC(=O)N[C@@H](CCCCN)C(=O)N[C@H](C(N)=O)C(C)C)C(C)C)[C@@H](C)O`, the growth was 30.7% (inactive).
Then `CC(=O)N1N=C(c2ccc(F)cc2)CC1c1sc(N(C)Cc2ccccc2)nc1Cl` (stereo unspecified), with 103% (inactive); and `Cn1ccnc1CN1CCSC(C(=O)Nc2ccccc2)C1` (stereo unspecified), with 100% (inactive).
In the case of `COc1ccc(/C=C2/C(=O)N=C3N2NC(c2ccccc2)=CN3c2ccccc2)cc1`, the growth is 114% (inactive).
Regarding `Cc1oc2c(Cc3ccc(NC(=O)c4ccc(Cl)cc4)cc3)ncnc2c1C(=O)NO`, the growth is 105% (inactive).
For the molecule `CCN1CCN(C(=O)[C@]23CC[C@@H](C)[C@H](C)[C@@H]2C2=CC[C@@H]4[C@@]5(C)CCC(=O)C(C)(C)[C@@H]5CC[C@@]4(C)[C@]2(C)CC3)CC1`, the growth is 41.5% (inactive).
As for `CC/C=C\C/C=C\C[C@H](O)C/C=C1/C(=O)C=C[C@@H]1C/C=C\CCCC(=O)OC`, the growth was 6.78% (active).
Take `COc1ccc(-c2nnc3n(C)c(=O)c4ccccc4n23)cc1O`: the growth was 27.1% (inactive).
`Cc1ccc(NC(=O)c2ccc(CN3CCN(C)CC3)cc2)cc1Nc1nccc(-c2cccnc2)n1`: the growth is 85.6% (inactive) and 88.2% (inactive).
Consider `OCCN1CCN(CC/C=C2\c3ccccc3Sc3ccc(Cl)cc32)CC1`, for which the growth is 17.1% (inactive) and 65% (inactive).
Take `COc1cc(-c2nn(-c3cccc(NC(=O)CCN4CCN(C)CC4)c3)cc2-c2ccncc2)ccc1Cl`: the growth was 3.19% (active).
On to `Cc1cnc(C(=O)NNc2nc3sc4c(c3c(=O)[nH]2)C(C)CCC4)cn1` (stereo unspecified), for which the growth was 22.6% (inactive).
Then `Cc1nc(-n2[nH]c(=O)ccc2=O)sc1N=Nc1ccccc1`, with 112% (inactive).
Then `CC(=O)c1c(C)nc(SCC(=O)Nc2ccc(Cl)cc2)n1-c1ccc(Cl)cc1`, with 106% (inactive).
Next, `C[N+]1=C(/C=C\C=C\c2ccccc2)C(C)(C)c2ccccc21`: 48.7% (inactive); `COc1cc(/C=C(/c2ccccc2)[N+](=O)[O-])c(OC)c2c1OCO2`: -87.4% (active); `C=C1C(=O)O[C@H]2[C@H]1CC/C(COC(=O)NCCCCNC(=O)OC/C1=C/CC[C@@]3(C)O[C@H]3[C@H]3OC(=O)C(=C)[C@@H]3CC1)=C\CC[C@@]1(C)O[C@@H]21`: 45.8% (inactive).
On to `COc1ccc(N2CCN(S(=O)(=O)c3oc(-c4ccccc4)nc3C#N)CC2)cc1`, for which the growth is 104% (inactive).
With `COc1ccc(-c2cc3cnc4ccccc4c3oc2=O)cc1`, the growth is 97.8% (inactive).
Then `CCOC(=O)c1nc2c3ccccc3cnn2c1C(=O)c1ccc(OC)cc1`, with 105% (inactive); and `Cc1ccc2c(c1)C(C)Cc1c(ncnc1-n1cnc3cc(C)ccc31)N2C` (stereo unspecified), with 10.9% (inactive).
On to `CCN1C(=O)N(c2ccccc2)C2NC(=S)N(/N=C/C=C/c3ccccc3)C21` (stereo unspecified), for which the growth was 8.79% (active).
Take `COc1ccc(-c2[nH]c3ccccc3c2-c2ccc(OC)cc2)cc1`: the growth was -30.6% (active).
Then `COc1ccc(Cn2cc(C(=O)Nc3cccnc3Nc3ccccc3)nn2)cc1`, with 103% (inactive); and `CSc1nnc(-c2cc3c([nH]c4ccccc43)c(-c3cccc(O)c3)n2)n1-c1ccc(C)cc1`, with 62.8% (inactive).
